Experimental data: PubChem BioAssay (NCATS)
Results filed as inconclusive are left out. Active and inactive are the calls of the source. The call rests on the fitted dose curve.

Molecular target: Peroxisome proliferator-activated receptor delta (Homo sapiens) (UniProt Q03181)
Test: qHTS assay for small molecule agonists of peroxisome proliferator-activated receptor delta signaling (AID 588534)
Conditions: HEK293T PPARdelta-UAS-bla, beta-lactamase ratio, 18 h; series mostly up to 76.7 µM
Outline: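 Fluorescence from CCF4 substrate cleavage by beta-lactamase reporter, read 2 hrs at RT, measured agonist activity. Compounds were tested with 18 hrs exposure at 37 C. Concentration-response data fitted to Hill equation.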

Peroxisome proliferator-activated receptor delta (Homo sapiens), sequence (Q03181 whole entry, looked up): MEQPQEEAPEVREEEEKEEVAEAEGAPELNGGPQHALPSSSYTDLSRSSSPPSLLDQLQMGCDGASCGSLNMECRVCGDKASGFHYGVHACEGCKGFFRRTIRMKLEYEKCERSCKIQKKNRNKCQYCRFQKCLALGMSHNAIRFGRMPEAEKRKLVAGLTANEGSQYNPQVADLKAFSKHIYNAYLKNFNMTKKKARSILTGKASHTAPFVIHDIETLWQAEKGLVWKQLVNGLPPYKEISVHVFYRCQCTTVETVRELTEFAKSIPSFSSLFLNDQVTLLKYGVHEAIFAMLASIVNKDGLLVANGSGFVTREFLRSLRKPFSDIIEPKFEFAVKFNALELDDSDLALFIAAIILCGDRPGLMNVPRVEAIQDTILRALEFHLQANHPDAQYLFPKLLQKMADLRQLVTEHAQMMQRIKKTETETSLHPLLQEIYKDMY

Structure (SMILES) | outcome
CC(O)C(=O)O (stereo unspecified) | inactive
Nc1ccccc1 | inactive
Cc1ncc(CO)c(CO)c1O | inactive
NCCNCCNCCN | inactive
CCCC(C)(COC(N)=O)COC(N)=O | inactive
CC(C)(Oc1ccc(Cl)cc1)C(=O)O | inactive
CCOC(=O)c1ccc(O)cc1 | inactive
N[C@@H](Cc1cc(I)c(Oc2ccc(O)c(I)c2)c(I)c1)C(=O)O | inactive
O=C(O)c1cc(O)c(O)c(O)c1 | inactive
O=C(c1ccccc1)c1ccccc1 | inactive
CCCC(O)C(CC)CO (stereo unspecified) | inactive
